Measurements: PubChem BioAssay (Tox21)
Records with an inconclusive call do not appear. Unmarked numbers belong to inactive results. Activity calls are given as the source filed them. The call rests on the fitted dose curve; in most records, active means well fitted inhibition curve with a large enough effect in the repeat runs; inconclusive means weak or mixed curves; inactive means no such curve, though single readings can be large or run the other way.

Each molecule was assayed against Cytochrome P450 2D6 (Homo sapiens) (UniProt P10635) (assay: Cytochrome P450 Family 2 Subfamily D Member 6 (CYP2D6) small molecule antagonists: luciferase reporter qHTS assay (AID 1671196; further: nearly all actives have a fitted effect of over 50% in size)). Details: P450-Glo CYP2D6 enzyme assay, luciferin luminescence, 1 h; series mostly up to 115 µM; activity change, negative = inhibition: at the top concentration.
Source text: U.S. Tox21 Program National Center for Advancing Translational Sciences [NCATS] U.S. Environmental Protection Agency [EPA] National Institutes of Environmental Health Sciences [NIEHS] National Toxicology Program [NTP] U.S. Food and Drug Administration [FDA] Tox21 Assay Overview: Cytochrome P450 (CYP) enzymes are membrane-bound hemeproteins that play a key role in metabolism of drugs and xenobiotics. Evaluation of the effect of chemicals on CYP isozymes is useful to minimize the adverse drug reactions and toxicities in drug development process. Tox21 chemicals were tested for their effect on CYP enzyme activities by using P450-Glo (TM) screening systems (Promega Corporation, Madison, WI). These systems provide a luminescent method containing proluciferin substrates and are converted to luciferin products by CYP isozymes. The luciferin products formed are detected with a luciferin detection reagent, and the amount of light produced is proportional to CYP activity. P450-Glo (TM) CYP2D6 screening system (Catalog. No. V9890) was used to detect the compounds that interfere in CYP2D6 activity.
Tox21 Assay Protocol Summary: Two ul of enzyme-substrate mix was dispensed into medium binding white/solid 1536-well plates (Greiner Bio-One North America Inc., Monroe, NC) using a BioRaptr Flying Reagent Dispenser (FRD, Beckman Coulter, Brea, CA). […] The assay plates were incubated at room temperature for 10 min. Then 2 ul of NADPH regeneration solution was added to each well of the assay plates using an FRD and incubated at room temperature for 1 h. The reaction was stopped by adding 4 ul of detection reagent using an FRD and after 20 min incubation at room temperature the luminescence signal was measured using a ViewLux plate reader (Perkin Elmer, Shelton, CT). Data were expressed as relative luminescence units.
On the % scale 0 is the no-effect control and ±100 the full control effect; potency means the concentration at half of the fitted maximal effect.

Sequence of Cytochrome P450 2D6 (Homo sapiens) (P10635 whole entry, looked up): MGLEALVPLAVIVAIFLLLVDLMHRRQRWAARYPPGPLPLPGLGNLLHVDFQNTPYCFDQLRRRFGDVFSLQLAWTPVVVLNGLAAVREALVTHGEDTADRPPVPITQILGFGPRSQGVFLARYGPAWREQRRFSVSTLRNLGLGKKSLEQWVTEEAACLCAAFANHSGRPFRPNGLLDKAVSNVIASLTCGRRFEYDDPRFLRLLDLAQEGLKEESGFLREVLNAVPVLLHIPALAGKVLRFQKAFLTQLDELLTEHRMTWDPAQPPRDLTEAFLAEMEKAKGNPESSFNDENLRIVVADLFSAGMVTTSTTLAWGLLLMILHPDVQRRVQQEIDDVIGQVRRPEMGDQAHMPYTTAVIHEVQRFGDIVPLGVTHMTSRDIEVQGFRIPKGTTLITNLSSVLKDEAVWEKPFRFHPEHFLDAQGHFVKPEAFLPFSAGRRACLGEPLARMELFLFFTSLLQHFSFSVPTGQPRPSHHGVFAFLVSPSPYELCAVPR

Compound | activity change, negative = inhibition | Potency
CC1(C)CON(Cc2ccccc2Cl)C1=O | -8.02% | –
CC(=O)CC(c1ccc(Cl)cc1)c1c(O)c2ccccc2oc1=O (stereo not given) | -15.8% | –
CN1CCC(O)(c2ccc(F)cc2)C(C(=O)c2ccc(F)cc2)C1 (stereo not given) | – | 17.4 µM (active)
CC(C)(C)NCC(O)c1cc(Cl)c(N)c(Cl)c1 (stereo not given) | – | 15.5 µM (active)
COC(C)(C)C | 3.3% | –
COc1cc(OC)nc(NC(=O)NS(=O)(=O)c2ncccc2C(=O)N(C)C)n1 | 0.394% | –
COc1cccc2c1cc([N+](=O)[O-])c1c(C(=O)O)cc3c(c12)OCO3 | -25% | –
O=[N+]([O-])c1cccc2c([N+](=O)[O-])cccc12 | – | 11.3 µM (active)
ClCCCN1CCN(c2cccc(Cl)c2)CC1 | – | 0.977 µM (active)
CCCCOC(=O)c1ccccc1C(=O)O | -11.4% | –
CN(C)CCc1ccc(O)cc1 | -8.28% [at 53 µM] | –
Fc1cc(Br)ccc1CBr | -12.7% [at 53 µM] | –
CC(C)CC(N(C)C)C1(c2ccc(Cl)cc2)CCC1 (stereo not given) | – | 4.36 µM (active)
Nc1cc2c3c(c1)C(c1ccccc1)=N[C@@H](NC(=O)c1cccnc1)C(=O)N3CC2 | -21.5% | –
Clc1cccc(N2CCNCC2)c1 | – | 5.49 µM (active)
c1ccc(N2CCNCC2)cc1 | -13.2% [at 53 µM] | –
CCC/C(=N\OCC)C1=C(O)CC(CC(C)SCC)CC1=O (stereo not given) | – | 11.3 µM (active)
N#CC(O)c1ccccc1 (stereo not given) | – | 35.5 µM (active)
CC1COC2(c3ccccc3Cl)c3cc(Cl)ccc3NC(=O)CN12 (stereo not given) | – | 15.5 µM (active)
O=C(Nc1ccccc1)N(Cc1ccc(Cl)cc1)C1CCCC1 | – | 12.6 µM (active)

Compound | activity change, negative = inhibition | Potency
CCCSC(=O)N(CCC)CCC | -7.4% | –
ClCC(Cl)(Cl)Cl | -1.57% | –
CC1=C(C(=O)Nc2ccccc2)S(=O)(=O)CCO1 | -9.65% | –
Nc1cc(Cl)ccc1O | – | 34.4 µM (active)
CCNc1nc(NC(C)C)nc(OC)n1 | 2.8% | –
CCSC(=O)N(CC)C1CCCCC1 | -5.61% | –
CCOP(=S)(OCC)SCSP(=S)(OCC)OCC | – | 35.6 µM (active)
CCOC(=O)N(C)C(=O)CSP(=S)(OCC)OCC | – | 28.3 µM (active)
CCC(=O)C(CCN(C)C)(c1ccccc1)c1ccccc1 | – | 5.49 µM (active)
C[N+](=O)[O-] | 1.98% | –
COc1cc(OC)nc(Oc2cccc(Oc3nc(OC)cc(OC)n3)c2C(=O)O)n1 | -13.5% | –
C=C(C)[C@@H]1CC=C(C=O)CC1 | -20.9% | –
O=C(O)c1cccc(Cl)c1 | -15.1% | –
CS(=O)(=O)c1cc(C(F)(F)F)ccc1C(=O)c1cnoc1C1CC1 | -17% | –
N#CCBr | -19.1% | –
Nc1ccccc1Cl | – | 6.87 µM (active)
ClC(Br)Br | -25.3% | –
CCCSP(=O)(OCC)Oc1ccc(Br)cc1Cl (stereo not given) | – | 15.4 µM (active)
CCCCc1c(C)nc(NCC)[nH]c1=O | 1.83% | –
CC(C=O)Cc1ccc2c(c1)OCO2 (stereo not given) | – | 63.3 µM (active)
